Vif-APOBEC3G blk – qHTS for Inhibitors of Vif-A3G Interactions: qHTS; AID 602310, 2012; Potency, µM (series often up to 46.1 µM), inactives show at the highest dose activity, negative = active, most hits filed as inhibitors; HeLa A3G-eYFP + Vif (tagged APOBEC3G with the HIV-1 protein that degrades it), YFP fluorescence, overnight; 0.076% of 410,000 active; also: potency is read from the fitted curve at half-maximal effect; % is scaled to controls: 0 for no effect and ±100 for the full control effect; nearly all actives have a fitted effect of over 60% in size
Target sequence (Q9HC16 whole entry, looked up): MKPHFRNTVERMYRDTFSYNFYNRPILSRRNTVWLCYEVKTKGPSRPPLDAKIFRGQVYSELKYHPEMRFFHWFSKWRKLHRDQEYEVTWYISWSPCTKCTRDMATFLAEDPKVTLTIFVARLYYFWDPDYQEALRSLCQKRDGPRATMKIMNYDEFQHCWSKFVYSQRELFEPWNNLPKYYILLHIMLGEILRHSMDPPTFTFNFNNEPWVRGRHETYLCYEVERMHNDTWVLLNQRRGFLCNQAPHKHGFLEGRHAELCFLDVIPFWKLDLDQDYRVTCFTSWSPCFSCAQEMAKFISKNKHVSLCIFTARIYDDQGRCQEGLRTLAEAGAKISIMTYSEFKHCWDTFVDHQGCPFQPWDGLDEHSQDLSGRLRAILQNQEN
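HeLa cells stably expressing Vif and C-terminally eYFP-tagged A3G, seeded overnight at 37 deg C, then exposed to compound by pintool overnight at 37 deg C. Rise in yellow fluorescence (Ex 488/Em 500-530, Acumen) marks blocked Vif-driven A3G degradation.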
Epigenetic reg – Quantitative High-Throughput Screen for Regulators of Epigenetic Control | murine LDR cells, GFP reporter derepression, 30 h | Potency, µM (series often up to 53.9 µM), without a hit: at the highest dose GFP activation, actives largely listed as activators | 0.2% of 280,000 active | AID 1865, 2009; also: potency is read from the fitted curve at half-maximal effect; % of control where 0% means no effect; nearly all actives have a fitted effect of over 60% in size
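Murine LDR cells carrying a silenced, genomically integrated CMV-driven GFP reporter were exposed to compound for 30 hours at 37 C. After PBS washes, GFP-positive cells (20–120 um objects) were counted by laser-scanning microplate cytometry.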
Vif-APOBEC3F blk – qHTS for Inhibitors of Vif-A3F Interactions: qHTS; AID 602313, 2012; 0.2% of 390,000 active; Potency, µM (doses to about 46.1 µM), for inactives: at the highest dose activity, negative = active; HeLa A3F-eYFP + Vif (tagged APOBEC3F with the HIV-1 protein that degrades it), YFP fluorescence increase; also: potency is read from the fitted curve at half-maximal effect; % of control where 0% means no effect; nearly all actives have a fitted effect of over 65% in size
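Fluorescence increase (Ex 488/Em 500-530) after overnight compound treatment at 37 deg C flags inhibition of Vif-driven A3F-eYFP loss in stable HeLa A3F-eYFP/Vif cells seeded overnight beforehand.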
miR-21 reporter – qHTS Assay for Modulators of miRNAs and/orActivators of miR-21 | HeLa miR-21 FLuc reporter, luciferase, 48 h | Potency, µM (series often up to 38.3 µM), inactives show top-dose activity change, positive = activation, actives largely listed as activators | 340,000 tested, under 10 active;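 also: % of control where 0% means no effect; miR-21 action dims this reporter so a rising signal means less miR-21 action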
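Compounds were titrated across several concentrations (up to approximately 40 uM) and incubated 48 hours with HeLa miR-21-FLuc reporter cells (miR-21 target sequence downstream of FLuc, endogenous miR-21). Readout was firefly luciferase luminescence after lytic detection reagent.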
* hit, by the source's call; ? = inconclusive; . = not tested or not shown; [ ] = remark or other dose. This is a sample that favours compounds with a hit; in the whole collection about 0.34% have one here. Calls follow the shape of the dose curve; as a rule, active = well fitted curve in the direction sought with a large enough effect; inconclusive = small, poorly fitted or top-dose-only effect, or another doubt; inactive = no such curve, though single readings can be large; an effect the other way counts as inactive or inconclusive.

SMILES	Vif-APOBEC3G blk	Epigenetic reg	Vif-APOBEC3F blk	miR-21 reporter
Cc1c(C#N)c(O)n(C)c(=O)c1N=Nc1ccc(S(N)(=O)=O)cc1	1%	1%	?	-33%
COc1ccc(C(=O)Oc2c(Sc3ccccc3)c(C)nn2-c2ccccc2)c(OC)c1	-20%	2%	1%	?
CC(=O)c1ccc2cccc3c2c1N=CN3C	13µM*	0%	?	-17%
CC(C)(C)n1ncc2c(=O)n(Cc3ccccc3-c3ccccc3)cnc21	-4%	.	.	.
COc1ccc(NC(=O)CSc2ccc3c4c(cccc24)C(=O)c2ccccc2-3)cc1	?	?	11µM*	-4%
CN(C)c1ccc(/C=C/C(=O)c2cc(Cl)ccc2O)cc1	-9%	0%	-11%	-5%
CCN1C(=S)SC(=O)C1=C1C=C(C)N(Cc2ccco2)C(C)=C1	11µM*	-1%	?	-46%
CC(=O)Nc1ccc(S(=O)(=O)Nc2nc3ccccc3nc2Sc2nncn2C)cc1	-16%	3%	10µM*	-8%
Cc1cc2nc3c(=O)n(C4CCCCC4)c(=O)[nH]c3nc2cc1N	8.9µM*	1%	11µM*	-40%
CCCCCCc1cc2cc(-c3nnc(-c4ccccc4O)o3)c(=O)oc2cc1O	3.2µM*	6.3µM*	?	-1%
COc1ccc(/C=C2\SC(=S)N(CC3CCCO3)C2=O)cc1 (stereo not given)	0%	0%	8%	-13%
COc1cc2c(=O)n(Cc3ccccc3)c(=O)n(CC(=O)Nc3cc(C(F)(F)F)ccc3Cl)c2cc1OC	1%	3%	-4%	0%
O=C(NC1CC(=O)N(c2ccc(F)cc2)C1)C1CC1 (stereo not given)	2%	0%	0%	0%
CC(=O)NC(c1cc(Cl)c2cccnc2c1O)C(C)C (stereo not given)	-6%	.	8.9µM*	.
N#C/C(=C\c1ccc(-c2ccc(F)cc2F)o1)c1nc2ccccc2[nH]1	11µM*	7.9µM*	11µM*	-18%
CS(=O)(=O)N1CCN(Cc2cc3nc(-c4cccc5[nH]ncc45)nc(N4CCOCC4)c3s2)CC1	-21%[92.2 µM]	.	.	.
CC(=O)Oc1ccc2cc(-c3nc4c(s3)CCc3ccccc3-4)c(=O)oc2c1	9%	.	.	.
Oc1c(CN2CCN(c3ccccc3)CC2)cc(Br)c2cccnc12	1%	?	?	26%
C=CC(=O)N1CCC[C@@H](n2nc(-c3ccc(Oc4ccccc4)cc3)c3c(N)ncnc32)C1	-3%[92.2 µM]	.	.	.
COc1ccc(NC(=O)CSc2nnc(C)c3ccccc23)cc1	-28%	.	-1%	-8%
Cc1ccccc1N(C)S(=O)(=O)c1nnc(NC(=O)c2ccccc2F)s1	-5%	0%	3%	-7%
O=C1c2cccc3c([N+](=O)[O-])ccc(c23)C(=O)N1c1ccccn1	12%	1%	13µM*	?
COc1cc(N2CCCC2)c(OC)cc1/C=C(/C#N)c1ccc(Br)cc1	?	3.2µM*	4µM*	-2%
C/C(=N\Nc1ccc(Cl)c(C(=O)O)c1)c1ccccn1	-1%	-1%	-1%	-76%
COc1ccc(C2NN=C(c3c[nH]c4ccccc34)C2O)cc1 (stereo not given)	?	.	22µM*	-28%
SMILES	Vif-APOBEC3G blk	Epigenetic reg	Vif-APOBEC3F blk	miR-21 reporter
CCN(c1ccccc1)c1ncnc2c1cnn2-c1ccc(C)cc1C	-5%	5%	0%	-10%
O=C1S/C(=C\c2ccc(N3CCOCC3)o2)C(=O)N1Cc1c(F)cccc1Cl	?	8.9µM*	?	-9%
CC(=O)Nc1cccc(C(=O)OCC(=O)NC(=O)C2CCCCC2)c1	1%	.	.	.
Cc1ccc(NC(=O)N2CCc3ccccc3C2)cc1C	0%	.	-8%	-49%
Cc1ccc2nc(N/N=C/c3ccccc3F)nc(-c3ccccc3)c2c1	-5%	0%	-12%	-3%
CCOC(=O)c1sc(NC(=S)NC(=O)c2ccco2)nc1C	-1%	-1%	22µM*	-21%
Cc1csc(NC(=O)c2sc3nc(-c4cccs4)ccc3c2N)n1	?	?	22µM*	-17%

Source: PubChem BioAssay
